Screening data from PubChem BioAssay.
mut p53 react – mutant p53 pathway re-activators, primary screen, cell-based, SW480, luciferase, single point, HTS | SW480 PUMA-promoter luciferase, p53 mutant reactivation | activation, % at 9.98 µM | 1.5% of 28,000 active | AID 624151, 2012; in the data active means activation above about 52%; inconclusive means no clear call, values can overlap the other calls
ID4 SMM – binders of human ID4 protein, primary screen, biochemical, small molecule microarray, single point | Flag-ID4 binding, fluorescence F/B | DNA-binding protein inhibitor ID-4 (Homo sapiens), P47928 | 1.2% of 31,000 active | AID 624137, 2012 | calls only; call rule not given here;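 further: a binder raises fluorescence above local background on the spot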
STK33 inh – STK33 kinase inhibitors, primary screen, biochemical, luminescence, ADP-Glo, MBP substrate | inhibition, % at 12.5 µM | 0.44% of 27,000 active | AID 2322, 2010; in the data active means inhibition above about 20%; inconclusive means no clear call, values can overlap the other calls
Target sequence (Q9BYT3 whole entry, looked up): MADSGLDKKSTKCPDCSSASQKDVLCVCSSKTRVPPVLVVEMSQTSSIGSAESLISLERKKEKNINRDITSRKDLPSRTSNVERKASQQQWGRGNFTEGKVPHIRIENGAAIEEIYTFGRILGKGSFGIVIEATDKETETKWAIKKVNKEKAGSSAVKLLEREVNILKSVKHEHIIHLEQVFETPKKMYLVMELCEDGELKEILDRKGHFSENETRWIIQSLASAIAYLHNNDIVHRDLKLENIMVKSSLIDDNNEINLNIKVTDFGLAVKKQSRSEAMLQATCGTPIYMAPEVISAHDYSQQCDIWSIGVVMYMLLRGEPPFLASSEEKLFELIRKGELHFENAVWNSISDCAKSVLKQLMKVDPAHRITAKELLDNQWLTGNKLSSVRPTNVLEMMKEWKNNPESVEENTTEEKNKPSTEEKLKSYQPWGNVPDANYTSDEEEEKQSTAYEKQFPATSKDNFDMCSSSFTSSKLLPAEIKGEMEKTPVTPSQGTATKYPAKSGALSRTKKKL
Starred values were filed as active, the others as inactive; i = inactive; ? = inconclusive; / = no result shown; + = active, no number. In the library only some 2% were active in any assay of this set; here they are far more common.

SMILES	mut p53 react	ID4 SMM	STK33 inh
CC(C)S(=O)(=O)N[C@@H]1CCCN(Cc2ccc(OCCO)cc2)C1	/	/	-1.3
CCn1c(SCC(=O)Nc2cc(C(F)(F)F)cc(C(F)(F)F)c2)nnc1-c1ccncc1	6.0	i	0.6
C[C@@H]1CN([C@H](C)CO)C(=O)c2cc(-c3cccnc3)cnc2O[C@@H]1CN(C)Cc1ccc(Oc2ccccc2)cc1	-10.6	/	/
COC(=O)COc1cccc(NC(=O)c2cccs2)c1	-6.1	i	0.9
CC1(C)CC(=O)c2c(O)cc(OCC(=O)c3ccc(-c4ccccc4)cc3)cc2O1	-18.7	i	2.7
COc1ccccc1NC(=O)CSc1ccccn1	26.7	i	1.8
C/C=C(/C)C(=O)O[C@H]1[C@H](OC(=O)/C=C/c2ccccc2)[C@@]23C(CC1(C)C)[C@]1(CCC4[C@@]5(C)CC[C@H](O[C@@H]6O[C@H](C(=O)O)[C@@H](O)[C@H](O[C@@H]7O[C@H](CO)[C@H](O)[C@H](O)[C@H]7O[C@@H]7O[C@@H](C)[C@H](O)[C@@H](O)[C@H]7O[C@@H]7OC[C@](O)(CO)[C@H]7O)[C@H]6O[C@@H]6O[C@H](CO)[C@H](O)[C@H](O)[C@H]6O)C(C)(C)C5CC[C@@]4(C)[C@]1(C)C[C@H]2O)O[C@H]3O (some centres not stated)	/	/	-1.7
O=C(Nc1sc2c(c1C(=O)NCc1cccnc1)CCCCC2)c1ccccc1	?	+	-1.4
C[C@@H]1O[C@@H](O[C@H]2[C@H](O)[C@@H](O[C@@H]3O[C@H](CO)[C@@H](O)[C@H](O[C@@H]4O[C@H](CO)[C@@H](O)[C@H](O)[C@H]4O)[C@H]3O)[C@H](O[C@H]3CC[C@@]4(C)C(=CC[C@@H]5C4CC[C@@]4(C)C5C[C@@H]5O[C@]6(CC[C@@](C)(CO[C@@H]7O[C@H](CO)[C@@H](O)[C@H](O)[C@H]7O)O6)[C@@H](C)[C@@H]54)C3)O[C@@H]2CO)[C@H](O)[C@H](O)[C@H]1O (some centres not stated)	/	/	-5.0
O=C1NCc2c1c1c3ccccc3[nH]c1c1[nH]c3ccccc3c21	-10.4	/	64.0*
CC(C)(CO)NCc1ccc(-c2ccccc2)o1	5.7	i	-0.2
C[C@H](CO)N1C[C@H](C)[C@H](CN(C)C(=O)NC2CCCCC2)Oc2ncc(-c3ccc(F)cc3)cc2C1=O	/	/	-6.5
COc1cc(C(=O)N(Cc2ccco2)c2ccc(O)cc2)cc(OC)c1OC	-11.3	i	-0.8
COc1ccc(NC(=O)c2ccco2)cc1NC(=O)C(C)Oc1ccc(Cl)cc1Cl (configuration not stated)	-9.5	i	5.1
Cc1cc(C)nc(SCC(O)COc2ccccc2)n1 (configuration not stated)	?	i	2.1
O=C(COc1ccc2ccccc2c1Br)Nc1cccnc1	79.9*	i	0.8
N#Cc1c(NC(=O)c2cc(S(=O)(=O)N3CCOCC3)cs2)sc2c1CCCC2	8.9	i	0.8
CC(=O)NC(Cc1c[nH]c2cc(Cl)ccc12)C(=O)O (configuration not stated)	-6.7	i	-4.8
C[C@H]1CN([C@@H](C)CO)C(=O)c2cc(-c3cccnc3)cnc2O[C@@H]1CN(C)C(=O)C1CCOCC1	4.6	/	/
O=C(CNS(=O)(=O)c1ccccc1)Nc1cccc(F)c1	-2.3	i	6.3
O=C(COc1ccc(CO)cc1Cl)Nc1ccc(F)cc1	-23.6	i	-0.5
COc1ccc(NC(=O)CSc2ccccn2)c([N+](=O)[O-])c1	62.0*	i	0.0
CCc1ccc(OCC(=O)Nc2ccc(-c3nc4ccccc4o3)c(O)c2)cc1	59.0*	i	-0.6
O=C(COc1cccc2ccccc12)Nc1cccnc1	3.2	i	-2.2
CCCC(=O)N(CCc1c[nH]c2ccccc12)[C@@H]1CC(C(=O)NCCO)=C[C@H](Oc2c(I)cc(CO)cc2OC)[C@H]1O	/	+	/
SMILES	mut p53 react	ID4 SMM	STK33 inh
Cc1ccccc1C(=O)Nc1ccc2nc(SCC(=O)Nc3ccccc3)sc2c1	-12.1	i	0.7
C[C@H](CO)N1C[C@H](C)[C@@H](CN(C)Cc2ccccc2)Oc2ccc(NS(C)(=O)=O)cc2C1=O	-2.0	+	/
O=C(CSc1nnc(-c2ccncc2)n1-c1ccccc1)c1ccc([N+](=O)[O-])cc1	16.6	i	0.5
COc1ccc(Cl)cc1NC(=O)COc1ccccc1OC	99.4*	i	2.6
O=C(COc1ccc(Cl)cc1Cl)Nc1ncccn1	48.0	i	-4.5
Cc1ccc(N(C(C)C(=O)Nc2cc(Cl)ccc2Oc2ccccc2)S(C)(=O)=O)cc1C (configuration not stated)	-13.2	i	2.7
N#CC(C(=O)c1ccco1)c1nc2ccccc2[nH]1 (configuration not stated)	/	/	66.9*
